Results as given in PubChem BioAssay (NCI).
About 83,000 compounds went through this panel and 20% of them were active in at least one assay; those are over-represented in the sample as a whole.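 Treatment: one concentration, 48 hours, 96-well format. Scoring: percent growth, with anything below 10 considered active.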 Active and inactive are the calls of the source.

Tests used:
Experiment in all cases: NCI-60 one-dose screen, 48 h (100 = growth as untreated, 0 = no growth, -100 = all killed)
Conditions in all cases: 10 µM unless noted
SR leukemia = system: SR leukemia
OVCAR-8 ovarian = system: OVCAR-8 ovarian
OVCAR-5 ovarian = system: OVCAR-5 ovarian
OVCAR-4 ovarian = system: OVCAR-4 ovarian
SK-OV-3 ovarian = system: SK-OV-3 ovarian
IGROV1 ovarian = system: IGROV1 ovarian
OVCAR-3 ovarian = system: OVCAR-3 ovarian
HS 578T breast = system: HS 578T breast
NCI/ADR-RES ovarian = system: NCI/ADR-RES ovarian
T-47D breast = system: T-47D breast
BT-549 breast = system: BT-549 breast
MDA-MB-435 melanoma = system: MDA-MB-435 melanoma
MCF7 breast = system: MCF7 breast
HCT-116 colon = system: HCT-116 colon
HCC-2998 colon = system: HCC-2998 colon
KM12 colon = system: KM12 colon
SW-620 colon = system: SW-620 colon
RPMI-8226 leukemia = system: RPMI-8226 leukemia

Measured: growth

COc1cccc2c1Cc1ccccc1-2
inactive: SR leukemia 121% | OVCAR-8 ovarian 112% | OVCAR-5 ovarian 107% | OVCAR-4 ovarian 98.9% | SK-OV-3 ovarian 115% | IGROV1 ovarian 115% | OVCAR-3 ovarian 112% | HS 578T breast 103% | NCI/ADR-RES ovarian 98.6% | T-47D breast 101% | BT-549 breast 106% | MDA-MB-435 melanoma 103% | MCF7 breast 100% | HCT-116 colon 101% | HCC-2998 colon 98.5% | KM12 colon 104%

CCCCCC#CC(=O)O
inactive: SR leukemia 97.7% | OVCAR-8 ovarian 98.3% | OVCAR-5 ovarian 105% | OVCAR-4 ovarian 103% | SK-OV-3 ovarian 102% | IGROV1 ovarian 100% | OVCAR-3 ovarian 123% | NCI/ADR-RES ovarian 119% | T-47D breast 85.2% | BT-549 breast 64.1% | MDA-MB-435 melanoma 107% | SW-620 colon 104% | MCF7 breast 95.4% | HCT-116 colon 112% | HCC-2998 colon 113% | KM12 colon 121%

Nc1nnc2cc(F)ccc2n1
inactive: RPMI-8226 leukemia 102% | OVCAR-8 ovarian 110% | OVCAR-5 ovarian 97.9% | OVCAR-4 ovarian 115% | SK-OV-3 ovarian 91.6% | IGROV1 ovarian 102% | OVCAR-3 ovarian 96.2% | HS 578T breast 97.2% | NCI/ADR-RES ovarian 103% | T-47D breast 96% | BT-549 breast 81.5% | MDA-MB-435 melanoma 118% | SW-620 colon 94.1% | MCF7 breast 96.3% | HCT-116 colon 91.9% | HCC-2998 colon 103% | KM12 colon 103%

O=C(O)c1c[nH]c2ccccc2c1=O
inactive: SR leukemia 99.9% | OVCAR-8 ovarian 108% | OVCAR-5 ovarian 93.9% | OVCAR-4 ovarian 93.4% | SK-OV-3 ovarian 92.3% | IGROV1 ovarian 99.2% | OVCAR-3 ovarian 107% | HS 578T breast 112% | NCI/ADR-RES ovarian 104% | T-47D breast 89.5% | MDA-MB-435 melanoma 107% | SW-620 colon 108% | MCF7 breast 93.9% | HCT-116 colon 95% | HCC-2998 colon 102% | KM12 colon 100%

Cc1cccc2ccccc12
inactive: RPMI-8226 leukemia 101% | OVCAR-8 ovarian 100% | OVCAR-5 ovarian 104% | OVCAR-4 ovarian 108% | SK-OV-3 ovarian 103% | IGROV1 ovarian 112% | OVCAR-3 ovarian 110% | HS 578T breast 107% | NCI/ADR-RES ovarian 99.6% | T-47D breast 109% | BT-549 breast 99.6% | MDA-MB-435 melanoma 104% | SW-620 colon 102% | MCF7 breast 84.1% | HCT-116 colon 95.8% | HCC-2998 colon 99.8% | KM12 colon 106%

CCOc1ccncc1[N+](=O)[O-]
inactive: SR leukemia 102% | OVCAR-8 ovarian 97.5% | OVCAR-4 ovarian 116% | SK-OV-3 ovarian 110% | IGROV1 ovarian 118% | OVCAR-3 ovarian 106% | HS 578T breast 112% | NCI/ADR-RES ovarian 106% | T-47D breast 104% | BT-549 breast 111% | SW-620 colon 101% | MCF7 breast 100% | HCT-116 colon 108% | HCC-2998 colon 106% | KM12 colon 101%

ON1CCCC1
inactive: SR leukemia 90.3% | OVCAR-8 ovarian 103% | OVCAR-5 ovarian 103% | OVCAR-4 ovarian 107% | SK-OV-3 ovarian 102% | IGROV1 ovarian 108% | OVCAR-3 ovarian 112% | NCI/ADR-RES ovarian 102% | T-47D breast 98.6% | MDA-MB-435 melanoma 107% | SW-620 colon 101% | MCF7 breast 95% | HCT-116 colon 97.4% | HCC-2998 colon 98.8% | KM12 colon 110%

CCOC(=O)CO
inactive: SR leukemia 95% | OVCAR-8 ovarian 109% | OVCAR-5 ovarian 105% | OVCAR-4 ovarian 111% | SK-OV-3 ovarian 109% | IGROV1 ovarian 105% | OVCAR-3 ovarian 125% | HS 578T breast 109% | NCI/ADR-RES ovarian 109% | T-47D breast 97.7% | MDA-MB-435 melanoma 104% | SW-620 colon 110% | MCF7 breast 97.5% | HCT-116 colon 102% | HCC-2998 colon 103% | KM12 colon 109%

S=CN1CCCCC1
inactive: SR leukemia 99.5% | OVCAR-8 ovarian 97.5% | OVCAR-4 ovarian 102% | SK-OV-3 ovarian 115% | IGROV1 ovarian 109% | OVCAR-3 ovarian 102% | HS 578T breast 112% | NCI/ADR-RES ovarian 106% | T-47D breast 103% | BT-549 breast 105% | MDA-MB-435 melanoma 103% | SW-620 colon 105% | MCF7 breast 96.3% | HCT-116 colon 102% | HCC-2998 colon 103% | KM12 colon 98.8%

COC(=O)C1=C(C)C(=O)CC1
inactive: RPMI-8226 leukemia 110% | OVCAR-8 ovarian 109% | OVCAR-5 ovarian 99.6% | OVCAR-4 ovarian 119% | SK-OV-3 ovarian 112% | IGROV1 ovarian 112% | OVCAR-3 ovarian 114% | HS 578T breast 104% | NCI/ADR-RES ovarian 135% | T-47D breast 127% | BT-549 breast 114% | MDA-MB-435 melanoma 121% | SW-620 colon 106% | MCF7 breast 97.4% | HCT-116 colon 103% | HCC-2998 colon 116% | KM12 colon 121%

NC(=O)N1CCOCC1
inactive: SR leukemia 89.8% | OVCAR-8 ovarian 103% | OVCAR-5 ovarian 108% | OVCAR-4 ovarian 103% | SK-OV-3 ovarian 103% | IGROV1 ovarian 113% | OVCAR-3 ovarian 103% | HS 578T breast 113% | NCI/ADR-RES ovarian 113% | T-47D breast 97.4% | MDA-MB-435 melanoma 116% | SW-620 colon 112% | MCF7 breast 93% | HCT-116 colon 106% | HCC-2998 colon 112% | KM12 colon 108%

O=C(OC1CCCC1)c1ccccc1Cl
inactive: SR leukemia 104% | OVCAR-8 ovarian 111% | OVCAR-5 ovarian 96.2% | SK-OV-3 ovarian 108% | IGROV1 ovarian 106% | OVCAR-3 ovarian 112% | HS 578T breast 91.7% | NCI/ADR-RES ovarian 108% | T-47D breast 96% | BT-549 breast 104% | MDA-MB-435 melanoma 105% | SW-620 colon 106% | MCF7 breast 96.2% | HCT-116 colon 98.7% | HCC-2998 colon 103% | KM12 colon 105%

Nc1c(Br)cc(O)c2c1C(=O)c1ccccc1C2=O
inactive: RPMI-8226 leukemia 84% | OVCAR-8 ovarian 55.6% | OVCAR-5 ovarian 112% | OVCAR-4 ovarian 87.4% | SK-OV-3 ovarian 109% | IGROV1 ovarian 56.3% | OVCAR-3 ovarian 96.2% | HS 578T breast 88.8% | NCI/ADR-RES ovarian 89.6% | T-47D breast 93.7% | BT-549 breast 94.5% | MDA-MB-435 melanoma 98% | SW-620 colon 61.7% | HCT-116 colon 69.8% | KM12 colon 24.7%

O=C(N/N=C\c1ccc(Cl)cc1Cl)c1ccncc1
inactive: RPMI-8226 leukemia 91.5% | OVCAR-8 ovarian 101% | OVCAR-5 ovarian 105% | OVCAR-4 ovarian 106% | SK-OV-3 ovarian 117% | IGROV1 ovarian 96.3% | OVCAR-3 ovarian 113% | HS 578T breast 123% | NCI/ADR-RES ovarian 102% | T-47D breast 96.6% | BT-549 breast 65.7% | MDA-MB-435 melanoma 105% | SW-620 colon 111% | MCF7 breast 87.2% | HCT-116 colon 101% | KM12 colon 112%

CCCCCCCCCCCCCC/C=C\C(CC(=O)O)C(=O)O (stereo unspecified)
inactive: RPMI-8226 leukemia 113% | OVCAR-8 ovarian 103% | OVCAR-5 ovarian 105% | OVCAR-4 ovarian 112% | SK-OV-3 ovarian 105% | IGROV1 ovarian 117% | OVCAR-3 ovarian 114% | HS 578T breast 127% | NCI/ADR-RES ovarian 107% | T-47D breast 115% | BT-549 breast 116% | MDA-MB-435 melanoma 126% | SW-620 colon 103% | MCF7 breast 105% | HCT-116 colon 103% | HCC-2998 colon 102% | KM12 colon 103%

CCCCc1ccc2nc(NC(=O)OC)[nH]c2c1
inactive: OVCAR-8 ovarian 11.6% | OVCAR-5 ovarian 23% | OVCAR-4 ovarian 59.4% | SK-OV-3 ovarian 15.2% | T-47D breast 76.8% | BT-549 breast 31.1% | SW-620 colon 14.4% | MCF7 breast 12.8%
active: RPMI-8226 leukemia -26.4% | OVCAR-3 ovarian -57.8% | HS 578T breast 8.57% | NCI/ADR-RES ovarian -1.32% | MDA-MB-435 melanoma 0.507% | HCT-116 colon 7.36% | HCC-2998 colon -43.3% | KM12 colon -12.2%

O=S(Cc1ccccc1)/C(=C/NC(=S)Nc1cc(Cl)ccc1Cl)c1ccccc1 (stereo unspecified)
inactive: RPMI-8226 leukemia 102% | OVCAR-8 ovarian 113% | OVCAR-5 ovarian 100% | OVCAR-4 ovarian 105% | SK-OV-3 ovarian 101% | IGROV1 ovarian 95.8% | OVCAR-3 ovarian 110% | HS 578T breast 102% | NCI/ADR-RES ovarian 105% | T-47D breast 104% | BT-549 breast 96.5% | MDA-MB-435 melanoma 108% | SW-620 colon 107% | MCF7 breast 96.9% | HCT-116 colon 109% | HCC-2998 colon 103% | KM12 colon 100%

CC1(C)C2CCC1(C)C1(C2)OCCS1 (stereo unspecified)
inactive: RPMI-8226 leukemia 113% | OVCAR-8 ovarian 101% | OVCAR-5 ovarian 93.3% | OVCAR-4 ovarian 101% | SK-OV-3 ovarian 106% | IGROV1 ovarian 104% | OVCAR-3 ovarian 109% | HS 578T breast 102% | NCI/ADR-RES ovarian 92.4% | T-47D breast 93.9% | BT-549 breast 88.3% | MDA-MB-435 melanoma 99.6% | SW-620 colon 100% | MCF7 breast 88.9% | HCT-116 colon 110% | HCC-2998 colon 101% | KM12 colon 102%

NC(=S)N/N=C/c1ccc(OC(=O)COc2ccc(Cl)cc2)cn1
inactive: RPMI-8226 leukemia 59.1% | OVCAR-8 ovarian 23.9% | OVCAR-5 ovarian 120% | OVCAR-4 ovarian 59.2% | SK-OV-3 ovarian 82.1% | IGROV1 ovarian 46.5% | OVCAR-3 ovarian 56.4% | HS 578T breast 114% | NCI/ADR-RES ovarian 27.9% | T-47D breast 33.9% | BT-549 breast 55% | MDA-MB-435 melanoma 59.1% | MCF7 breast 23.6% | HCT-116 colon 39.7% | KM12 colon 64.8%
